Laboratory results published in PubChem BioAssay (NCATS).
“And” between values parts separate entries of the source, which are not always exact repeats. Equal entries are not always repeated. Results filed as inconclusive are left out. The source made the active and inactive calls. Unless noted, calls follow the shape of the dose curve; as a rule, active = well fitted curve in the direction sought with a large enough effect; inconclusive = small, poorly fitted or top-dose-only effect, or another doubt; inactive = no such curve, though single readings can be large; an effect the other way counts as inactive or inconclusive.

Legend:
[1] = biological target: Cellular tumor antigen p53 (Homo sapiens) (UniProt P04637); assay: Primary qHTS for small molecule compounds that upregulate eGFP-tagged delta133p53alpha (in N-terminal) cells. (AID 2060322); details: NCI-H358 eGFP-delta133p53alpha fluorescence, 24 h; activation: hits give high values; also: nearly all actives have a fitted effect of over 75% in size;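 as to activation: series mostly up to about 56 µM; 0% = DMSO vehicle and 100% = reference activator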
Cellular tumor antigen p53 (Homo sapiens), sequence (P04637 whole entry, looked up): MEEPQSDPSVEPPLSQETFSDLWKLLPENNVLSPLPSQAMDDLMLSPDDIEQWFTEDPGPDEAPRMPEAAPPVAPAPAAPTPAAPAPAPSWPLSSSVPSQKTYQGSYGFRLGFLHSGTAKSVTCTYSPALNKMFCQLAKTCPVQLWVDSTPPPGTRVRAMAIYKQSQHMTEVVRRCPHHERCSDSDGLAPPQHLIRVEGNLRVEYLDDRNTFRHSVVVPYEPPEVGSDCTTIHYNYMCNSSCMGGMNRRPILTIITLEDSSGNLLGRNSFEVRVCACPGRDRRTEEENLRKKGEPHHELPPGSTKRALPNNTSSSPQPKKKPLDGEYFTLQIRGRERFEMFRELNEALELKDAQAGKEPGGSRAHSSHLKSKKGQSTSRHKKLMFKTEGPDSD
How it was run: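 NCI-H358 cells pre-induced 24 h with 10 ng/ml doxycycline to express N-terminal eGFP-delta133p53alpha, then dosed 24 h at 37C without doxycycline; fixed, Hoechst-stained, GFP intensity by laser scanning cytometry, normalized to DMSO (0%) and 57.5 uM 5-azacytidine (100%).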

[2] = biological target: Aldehyde dehydrogenase, mitochondrial (Homo sapiens) (UniProt P05091); assay: qHTS for Inhibitors of the Aldehyde Dehydrogenase Family (ALDH2) Confirmatory screens (AID 2061303; active = well fitted inhibition curve with a large enough effect; title and protocol of this record describe different tests; also: nearly all actives have a fitted effect of over 45% in size)
[3] = qHTS for Inhibitors of the Aldehyde Dehydrogenase Family (ALDH1A2, ALDH1A3, ALDH2, ALDH3A1) (AID 2061307); also: nearly all actives have a fitted effect of over 50% in size; as to Potency: test system not described further here
[4] = biological target: Aldehyde dehydrogenase, mitochondrial (Homo sapiens) (UniProt P05091); assay: qHTS for Inhibitors of the Aldehyde Dehydrogenase Family (ALDH2) Primary screen (AID 2061308); also: nearly all actives have a fitted effect of over 55% in size
[5] = biological target: Retinaldehyde dehydrogenase 3 (Homo sapiens) (UniProt P47895); assay: qHTS for Inhibitors of the Aldehyde Dehydrogenase Family (ALDH1A3) Confirmatory screens (AID 2061311); also: nearly all actives have a fitted effect of over 60% in size
[6] = biological target: Retinal dehydrogenase 2 (Homo sapiens) (UniProt O94788); assay: qHTS for Inhibitors of the Aldehyde Dehydrogenase Family (ALDH1A2) Confirmation screens (AID 2061314); also: nearly all actives have a fitted effect of over 65% in size
[7] = biological target: Aldehyde dehydrogenase 1A1 (Homo sapiens) (UniProt P00352); assay: qHTS for Inhibitors of the Aldehyde Dehydrogenase Family (ALDH1A1) Confirmatory screens (AID 2061316); also: nearly all actives have a fitted effect of over 65% in size
[8] = biological target: Retinaldehyde dehydrogenase 3 (Homo sapiens) (UniProt P47895); assay: qHTS for Inhibitors of the Aldehyde Dehydrogenase Family (ALDH1A3) Primary screen (AID 2061315)
[9] = biological target: Retinaldehyde dehydrogenase 3 (Homo sapiens) (UniProt P47895); assay: qHTS for Inhibitors of the Aldehyde Dehydrogenase Family (ALDH1A3) Validation screen (AID 2061312); also: nearly all actives have a fitted effect of over 45% in size
[10] = BET inhibitor-based combinations targeting novel dependencies in MECOM-rearranged (r) AML: SET-2 cell line (AID 2202231); details: SET-2 AML cells viability, CellTiter-Glo luminescence, 48 h; viability: hits give low values, concentration not given here; also: nearly all actives have a fitted effect of over 35% in size;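 as to viability: plate controls were DMSO treated cells for no effect and wells without cells for full effect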
How it was run: (§1)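 Luminescent ATP readout (CellTiter-Glo) after 48 hr drug exposure gives viability. Curves span 11 concentrations and are normalized to DMSO and empty wells. Activity is reported as area under the curve and its Z-transform within each cell line.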

[11] = BET inhibitor-based combinations targeting novel dependencies in MECOM-rearranged (r) AML: MV-4-11 cell line (AID 2202233); also: nearly all actives have a fitted effect of over 45% in size
How it was run: (§2)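 Luminescent ATP readout (CellTiter-Glo, 15 min at room temperature) after 48 hr drug exposure gave viability. Dose-response curves, normalized to DMSO and empty-well controls, were summarized as area under the curve and its mean-centred Z-score.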

[12] = BET inhibitor-based combinations targeting novel dependencies in MECOM-rearranged (r) AML: UCSD-AML1 cell line (AID 2202235); also: nearly all actives have a fitted effect of over 40% in size
How it was run: as §2

[13] = BET inhibitor-based combinations targeting novel dependencies in MECOM-rearranged (r) AML: AML-191 cell line (AID 2202236; also: nearly all actives have a fitted effect of over 35% in size)
How it was run: as §1

[14] = BET inhibitor-based combinations targeting novel dependencies in MECOM-rearranged (r) AML: AML-194 cell line (AID 2202237; also: nearly all actives have a fitted effect of over 40% in size)
How it was run: as §1

[15] = BET inhibitor-based combinations targeting novel dependencies in MECOM-rearranged (r) AML: OCI-AML3 cell line (AID 2202232); details: Potency: OCI-AML3 viability; also: nearly all actives have a fitted effect of over 35% in size
How it was run: as §1

[16] = BET inhibitor-based combinations targeting novel dependencies in MECOM-rearranged (r) AML: HNT-34 cell line (AID 2202234); also: nearly all actives have a fitted effect of over 35% in size
How it was run: as §2
Potency is read from the fitted curve at half-maximal effect.

C=C1CC[C@@H]2[C@](C)(CO)[C@H](O)CC[C@@]2(C)[C@@H]1CC(=O)C1=CCOC1=O
inactive: activation [1] 9.16% | Potency [2] | Potency [3] | Potency [4] | Potency [5] | Potency [6] | Potency [7]

CCOC(=O)[C@H](CCc1ccccc1)N[C@@H](C)C(=O)N1C(=O)N(C)C[C@H]1C(=O)O
inactive: activation [1] 12.6% and 0.333% | Potency [2] | Potency [3] | Potency [4] | Potency [5] | Potency [6] | Potency [8] | Potency [7]

Fc1ccc(-c2nc(C3CCNCC3)sc2-c2ccnc(NC3CC3)n2)cc1
inactive: Potency [2] | Potency [3] | Potency [4] | Potency [5] | Potency [6] | Potency [8] | Potency [7]
active: Potency [1] 26.9 µM

N[C@H]1Cc2ccccc2N(O)C1=O
inactive: activation [1] 13.7% | Potency [2] | Potency [3] | Potency [4] | Potency [5] | Potency [6] | Potency [8] | Potency [7]

CC/C=C\[C@H](O)[C@H](O)C1=C(C)C(=O)[C@]2(O1)C(=O)N[C@@](O)(C(=O)c1ccccc1)[C@@H]2O
inactive: activation [1] -14.5% | Potency [2] | Potency [3] | Potency [4] | Potency [5] | Potency [6] | Potency [8]

NC(=O)[C@H]1CCS[C@@H]2C[C@]3(CCCN3C(=O)Cc3ccc(NC(=O)COc4ccc(Cl)cc4Cl)cc3)C(=O)N12
inactive: activation [1] 19% | Potency [2] | Potency [3] | Potency [4] | Potency [5] | Potency [9] | Potency [6] | Potency [8] | Potency [7]
active: Potency [10] 14.8 µM | Potency [11] 7.42 µM | Potency [12] 7.42 µM | Potency [13] 5.25 µM | Potency [14] 6.61 µM

O=c1cc(CN2CCOCC2)occ1OCCCCCSc1ccnc2cc(C(F)(F)F)ccc12
inactive: activation [1] -4.65% and 8.33% | Potency [2] | Potency [4] | Potency [5] | Potency [6] | Potency [8] | Potency [15] | Potency [12]
active: Potency [3] 22.5 µM

Cc1ccc(S(=O)(=O)c2ccc([N+](=O)[O-])o2)cc1
active: Potency [1] 8.49 µM | Potency [2] 1.59 µM | Potency [3] 0.708 µM | Potency [4] 0.562 µM | Potency [5] 11.2 µM | Potency [9] 1.41 µM | Potency [6] 3.98 µM | Potency [7] 0.504 µM

COc1cccc(OC)c1C(=O)N[C@@H]1C(=O)N2[C@@H]1SC(C)(C)[C@@H]2C(=O)O
inactive: activation [1] -33.3% and -3% | Potency [2] | Potency [3] | Potency [4] | Potency [5] | Potency [6] | Potency [8] | Potency [7]

CC(C)(CC(=O)N1CCCC1)NCC(=O)N1C[C@@H](F)C[C@H]1C#N
inactive: activation [1] 0.333% | Potency [2] | Potency [3] | Potency [4] | Potency [5] | Potency [6] | Potency [8] | Potency [7]

COC(=O)[C@]1(Cc2ccc(O)c(CC=C(C)C)c2)OC(=O)C(O)=C1c1ccc(O)cc1
inactive: activation [1] 1.53% | Potency [2] | Potency [3] | Potency [4] | Potency [6]
active: Potency [5] 12.3 µM

O=C1C[C@@H](c2ccc(O)cc2)Oc2cc(O)ccc21
active: Potency [3] 3.02 µM | Potency [5] 12.7 µM
inactive: activation [1] 4.3% | Potency [2] | Potency [4] | Potency [6] | Potency [7]

C=C1C(=O)O[C@H]2C[C@@H](C)[C@@H]3CCC(=O)[C@@]3(C)C[C@H]12
inactive: Potency [2] | Potency [4] | Potency [6] | Potency [8] | Potency [7]
active: Potency [1] 10.7 µM | Potency [3] 20.1 µM | Potency [5] 14.2 µM

O=C(CCl)Nc1cccc(NC2=NS(=O)(=O)c3ccccc32)c1
inactive: Potency [2] | Potency [3] | Potency [4] | Potency [5] | Potency [8]
active: Potency [1] 26.9 µM | Potency [6] 1.01 µM | Potency [7] 12.7 µM | Potency [15] 10.5 µM | Potency [11] 16.6 µM | Potency [16] 5.25 µM | Potency [13] 8.33 µM | Potency [14] 13.2 µM

OC[C@H]1O[C@@H](n2cnc3c2NC=NC[C@H]3O)C[C@@H]1O
inactive: activation [1] -7.16% | Potency [2] | Potency [3] | Potency [4] | Potency [5] | Potency [9] | Potency [6] | Potency [8] | Potency [7] | viability [10] 108% | Potency [15] | Potency [11] | Potency [16] | Potency [12] | Potency [13] | Potency [14]

O=C(NCCN1CCN(c2cccc3ccc(O)cc23)CC1)c1ccc(F)cc1
active: Potency [3] 15.8 µM | Potency [5] 5.04 µM | Potency [7] 10.1 µM
inactive: activation [1] -8.04% | Potency [2] | Potency [4] | Potency [6]

COc1cc(CC2COC(c3ccc(OC4OC(CO)C(O)C(O)C4O)c(OC)c3)C2CO)ccc1O (stereo not given)
inactive: activation [1] -20.6% | Potency [2] | Potency [3] | Potency [4] | Potency [6]
active: Potency [5] 11 µM | Potency [8] 8.91 µM

Cc1onc(-c2c(Cl)cccc2Cl)c1C(=O)N[C@@H]1C(=O)N2[C@@H]1SC(C)(C)[C@@H]2C(=O)O
inactive: activation [1] -9.21% and 6.21% | Potency [2] | Potency [3] | Potency [4] | Potency [5] | Potency [9] | Potency [8] | Potency [7]

Clc1cccc(COc2cncc(N3CCNCC3)n2)c1
inactive: activation [1] 14.8% | Potency [2] | Potency [3] | Potency [4] | Potency [5] | Potency [6] | Potency [8] | Potency [7]
